Screening results (PubChem)
The entries come from a sample that favours hits as a whole.
Pf Dd2 growth = inhibitors of Plasmodium falciparum Dd2 growth. P. falciparum Dd2 growth, SYBR Green, 72 h. Potency, µM (highest dose often 28.9 µM), usual class: inhibitors. hit rate 4.3% among 120,000. AID 1347417; active = well fitted inhibition curve with a large enough effect; note: nearly all actives have a fitted effect of over 65% in size
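Infected erythrocytes (Dd2, 0.3% parasitemia, 2.5% hematocrit final) are added to compound in RPMI-1640/Albumax II medium, grown 72 h at 37C in low oxygen, then lysed with saponin/Triton-X containing SYBR Green and read by fluorescence.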
Of the large screens only hits and unclear results are named; the others gave an inactive call.

CCOC(=O)c1ccc(N2C(=O)c3[nH]nc(-c4ccc(C)cc4)c3C2c2cccs2)cc1 (stereo not given)	Pf Dd2 growth 11µM
O=C(Nc1cccc(Br)c1)N1CCC(n2cnnc2C2CC2)C1 (stereo not given)	none
CCCCCC(=O)Nc1nc2c(s1)C[C@@H]1[C@](C)(CO)[C@H](O)CC[C@@]1(C)[C@@H]2CC(=O)NCc1cccnc1	none
Cc1noc2c(-c3ccncc3)cc(-c3cccs3)nc12	none
COc1cc(CN2CCCC3(C2)CN(C)C(=O)O3)ccc1OCC(N)=O (stereo not given)	none
Cc1cn2nc(C(=O)NC3CCCCC3)cc2c(N2CCCC2)n1	Pf Dd2 growth 10µM
CC(C)NC(=O)N1CCN2C(=O)c3cc(-c4ccccc4F)ccc3NC(=O)[C@H]2C1	none
CCOc1ccc(CN(C)C2CCOc3ccccc32)cc1 (stereo not given)	none
CCN(CC)CCNC(=O)C1CCCN(Cc2ccncc2)CCC(=O)NCC1 (stereo not given)	none
CC(=O)N1Cc2ccccc2OC2(CCN(C(=O)c3cccc4[nH]ccc34)CC2)C1	none
COc1ccc(NC(=O)CC2Nc3ccccc3NC2=O)cc1 (stereo not given)	none
COc1ccc(CN2CC(C(=O)NCc3ccncc3)C3(CCOCC3)C2)cc1 (stereo not given)	none
COC(=O)c1ccc2nc(C[C@@H]3C[C@@H](C(C)C)[C@H](CN(C)C)C=C3C)[nH]c2c1	Pf Dd2 growth 12.6µM
COCCN1CCC2(CCC1=O)CCN(S(=O)(=O)c1ccc3c(c1)OCCO3)CC2	none
O=C(NC1CCOCC1)c1ccc2c(c1)OCCN(c1ccccc1)C2	none
COc1cc2c(cc1OC)C(CNC(=O)c1ccccc1)N(C(=O)Nc1ccccc1F)CC2 (stereo not given)	none
Cc1cccc(-n2ncc(C(=O)Nc3ccc4c(c3)OCO4)c2C2CCN(C(=O)OC(C)(C)C)CC2)c1	Pf Dd2 growth 10µM
O=C(NC1CCCC1)c1ccc2c(=O)n(Cc3ccccc3)c(SCc3ccc([N+](=O)[O-])cc3)nc2c1	Pf Dd2 growth 3.16µM
COCCN1CCOC[C@H]2CCN(C(=O)c3ccoc3)C[C@H]21	none
COCCc1noc([C@@H]2CN(C(=O)c3ccc(C)cc3C)C[C@H]2CO)n1	none
CCC(=O)N1CC(=O)Nc2ccc(C)cc2C1c1ccc(F)cc1 (stereo not given)	none
NS(=O)(=O)c1ccc(CNc2nccc(-c3cccnc3)n2)cc1	none
CN1CCN(C(=O)Cc2c[nH]c3ncc(-c4ccoc4)cc23)CC1	none
Cc1nc(C(=O)N2CC[C@H](NC(=O)c3cnccn3)C[C@H]2C(=O)N[C@@H](Cc2cccs2)C(N)=O)cs1	none
COCCn1c(SCC(=O)c2ccc(C)cc2C)nc2cc(C(=O)NC3CCCC3)ccc2c1=O	none
CCNC(=O)c1c(NC(=O)COc2ccc(F)cc2)sc2c1CCCC2	none
COc1ccc(Cl)cc1NC(=O)Cn1cnc2sc(C)c(S(=O)(=O)N3CCN(c4ccccc4OC)CC3)c2c1=O	Pf Dd2 growth 10µM
CC1=C[C@@H](CN2CCOCC2)[C@H](C(C)C)C[C@H]1Cc1nnc(-c2ccccc2)o1	none
CCCCOc1ccc(C2C(C(=O)Nc3ccccc3OC)=C(C)Nc3nnnn32)cc1OC (stereo not given)	none
O=C(NCc1ccc2c(c1)OCO2)c1nc(-c2cc(Cl)cc(Cl)c2)c2ccccn12	none
CC1=C[C@@H](CNC(=O)COCC(=O)O)[C@H](C(C)C)C[C@H]1Cc1nc2ccc(F)cc2[nH]1	none
CCN(CC)Cc1cnc2c(C(=O)NCCc3cccs3)cnn2c1	none
C[C@H](c1onc(-c2ccc(Cl)cc2)c1C(=O)O)N(C)C	none
CCN(C(=O)Cn1nc(Cc2ccncc2)c2ccccc2c1=O)c1cccc(Cl)c1	Pf Dd2 growth 11µM
COC(=O)CNC(=O)c1cc(-c2cccnc2)c2nncn2n1	none
C#CCNC(=O)C[C@@H]1C[C@@H](C(C)C)[C@H](CNC(=O)c2ccccn2)C=C1C	none
CCCn1c(C)cnc1CC1CCN(C(=O)C2(c3ccc(OC)cc3)CC2)C1 (stereo not given)	Pf Dd2 growth 5µM
CCOC(=O)c1cc(-c2ccccc2)n(CC(=O)NCc2ccc(C)cc2)c1C	none
COCC(=O)NC[C@H]1O[C@@H](CO)[C@@H](O)[C@H]1N1CCc2ccccc2C1	none
O=C(c1ccccn1)N1C[C@@H]2OCC(=O)N(CC3CCCCC3)[C@@H]2C1	none
COc1ccc(N2CCN(C(=O)CN3CCSc4ccccc43)CC2)cc1	none
CC1=C[C@@H](CNC(=O)CC(C)(C)CC(=O)O)[C@H](C(C)C)C[C@H]1Cc1nc2ccc(F)cc2[nH]1	none
CN1CCN(C(=O)c2ccc3c(c2)N(Cc2c(F)cccc2Cl)C(=O)c2ccccc2S3)CC1	Pf Dd2 growth 0.199µM
COc1ccc(-c2oc3ncn4nc(COc5c(C)cccc5C)nc4c3c2-c2ccc(OC)cc2)cc1	Pf Dd2 growth 11µM
CCc1noc(-c2cn(C3CCN(C(=O)c4ccc(F)cc4)C3)nn2)n1 (stereo not given)	none
CCOc1ccccc1CN1CCC2(CCN(C(=O)C3CC3)CC2)Oc2ccccc21	none
CCc1ccc(-c2cn3c(n2)sc2cc(C(=O)NCCC4=CCCCC4)ccc23)cc1	none
CCOc1ccc(-n2c(/C=C/c3cccc(F)c3)nc3cc(OC)c(OC)cc3c2=O)cc1	none
CC(C)NC(=O)c1coc(COc2ccc3c(c2)C(c2cccc(F)c2)N(C(=O)C2CC2)CC3)n1 (stereo not given)	none
CCOc1ccc(-c2cc3c(=O)n(CCNC(=O)c4ccc(OC)cc4)ccn3n2)cc1	none
Cc1cccc(N2C(=O)CSC23C(=O)N(CC(=O)Nc2cccc(Cl)c2)c2ccccc23)c1 (stereo not given)	Pf Dd2 growth 14µM
COc1ccc(CC(=O)Nc2sc3c(c2C(=O)Nc2ccc(C)cc2)CCCCC3)cc1	none
Cc1ccc2[nH]c(CCn3cc(-c4cncnc4)nn3)nc2c1C	none
O=C(NCc1cccs1)c1nc(-c2cccc(C(F)(F)F)c2)c2cnccn12	Pf Dd2 growth 1.8µM
O=C(NCc1ccco1)c1ccc(Cn2ccn3nc4c(c3c2=O)CCCC4)cc1	none
CCC(O)CNC(=O)c1cnn2cc(CN(CC)CC)cnc12 (stereo not given)	none
NC(=O)NCCC(=O)N1CCc2onc(-c3cccc4ccccc34)c2C1	none
CC(=O)N(C1CC1)C1CCOC2(CCN(C(=O)c3cc(-c4ccccc4)n[nH]3)CC2)C1 (stereo not given)	none
O=[S+]([O-])(c1ccccc1)N1CC2(CCCN2Cc2cccnc2)Cc2ccccc21 (stereo not given)	Pf Dd2 growth 11.2µM
O=C1CC(c2ccccc2)N(Cc2ccc3[nH]ccc3c2)CCCCCN1 (stereo not given)	Pf Dd2 growth 7.94µM
COCC(=O)N1CCCC(c2nn(C)c(=O)n2C(C)C)C1 (stereo not given)	none
OC1CCN(C2CCN(Cc3cccc(Cn4cccn4)c3)CC2)CC1	none
CCOC(=O)c1nc(Nc2ccccc2OC)c2ccccc2n1	none
COc1ccccc1C(=O)NC[C@@H]1C=C(C)[C@H](CC(=O)NCc2ccccn2)C[C@H]1C(C)C	none
CC(=O)Nc1ccc(C(=O)NC[C@@H]2C=C(C)[C@H](CC(=O)NCc3ccc(C#N)cc3)C[C@H]2C(C)C)cc1	none
Cc1cnc(CC2CCN(S(=O)(=O)c3ccccc3)CC2)n1Cc1ccccc1	Pf Dd2 growth 0.56µM
COc1ccccc1N1CCN(c2ncccc2-c2nc(-c3ccc(Cl)cc3)no2)CC1	none
O=C1[C@H]2CN(Cc3ccc(Cl)cc3)C[C@H]2C(=O)N1CCc1ccccc1	none
COc1ccc(-c2nc3cc(C)ccc3cc2CN2CCCC(O)C2)cc1OC (stereo not given)	none
CCC(=O)N1CCc2cc(S(=O)(=O)CCC(=O)N3CCN(c4cccc(Cl)c4)CC3)ccc21	none
CCn1c(=O)c2cc(C(=O)Nc3cc(OC)c(OC)c(OC)c3)sc2c2ccccc21	none
CCOC(=O)CCNC(=O)N1CCC(OC2CCN(Cc3ccccc3)CC2)CC1	none
O=[N+]([O-])c1ccc(Cl)nc1N1CC2CCC(C1)N2CC(F)(F)F	none
Cc1ccc(-c2nnc(C3CN(C(=O)c4cccnc4C)CC34CCOCC4)o2)cc1 (stereo not given)	none
CN1C(=O)CCC2(CNC(=O)C3CC3)CCC=C12 (stereo not given)	none
CNC(=O)[C@@H]1CN(S(=O)(=O)c2cccc(C)c2)C[C@H]1COC	none
Cn1ncc2c(C(=O)NCc3cccnc3)cc(-c3ccc(Cl)cc3Cl)nc21	none
